molecular target: AMP-activated protein kinase, AMPK (Homo sapiens) (UniProt P54646+O43741+P54619+Q9UGJ0+Q9Y478+Q13131+Q9UGI9); assay: AMP-dependent Kinase enzyme assay. An in vitro enzyme assay that detects ADP turnover that is directly proportional to AMPK activity. This uses naive AMPK that is activated during the assay with MK-8722; type: functional; parameters: scale not given: direction of the effect not stated beside the values; conditions: 30 µM

**Q.** With `CCSc1cc(C(=O)NC(C)c2cccc(N3CCOC3=O)c2)ccn1` (stereo not given) as the compound, how does the Percent Effect read?
**A.** 7.17%

**Q.** How did the Percent Effect turn out when `Cc1occc1C(=O)Nc1ccc(C(=O)NC[C@H]2CCCN2)cc1` was run?
**A.** -9.02%

**Q.** With `CN(C)c1cc(N(C)Cc2cc(C(C)(C)C)n[nH]2)ncn1` as the compound, how does the Percent Effect read?
**A.** -16.4%

**Q.** `CCN(Cc1ccncc1)C1CCN(c2ccccc2)C1=O` (stereo not given) was tested. Which Percent Effect did it give?
**A.** -7.01%

**Q.** Which Percent Effect does the source give for `Cc1noc(-c2ccc(N(C)Cc3ccncn3)nc2)n1` here?
**A.** 0.463%

**Q.** For `FC(F)(F)c1cc(C2CCCN(Cc3cccnc3)C2)n[nH]1` (stereo not given), which Percent Effect is on record?
**A.** 5.52%

**Q.** For `COc1cc(Br)c(S(=O)(=O)NC(=O)C(C)OC)cc1OC` (stereo not given), which Percent Effect is on record?
**A.** -6.43%

**Q.** With `O=C(c1cc(C2CC2)nc2onc(-c3ccccc3)c12)N1CC[C@H](O)C1` as the compound, how does the Percent Effect read?
**A.** 4.74%

**Q.** `NC(=O)CN1CCc2c(Br)ccc(F)c2C1` was tested. Which Percent Effect did it give?
**A.** 1.51%

**Q.** For `CC(NC(=O)N1CCCN(C)CC1)c1ccc2c(c1)OCCO2` (stereo not given), which Percent Effect is on record?
**A.** 3.15%

**Q.** For `CC(C)NC(=O)N1CCCCCC1C1CCN(c2ncccn2)CC1` (stereo not given), which Percent Effect is on record?
**A.** -6.91%

**Q.** `CCCN(CC(F)(F)F)S(=O)(=O)c1cc(C(N)=O)n(C)c1` was tested. Which Percent Effect did it give?
**A.** -4.23%

**Q.** `Cc1cc(N(C)CC2COc3ccccc3O2)nc(C)n1` (stereo not given) was tested. Which Percent Effect did it give?
**A.** 1.48%

**Q.** For `Cc1ccc(F)c(C(=O)Nc2c(C(N)=O)n[nH]c2C)c1`, which Percent Effect is on record?
**A.** 9.84%

**Q.** `CN1CCN(c2cccc(NC(=O)NCc3csc(N(C)C)n3)c2)C1=O` was tested. Which Percent Effect did it give?
**A.** -16.7%

**Q.** For `CC(C)(C)c1ccc(-n2ncc3c2CCCC3N)cc1` (stereo not given), which Percent Effect is on record?
**A.** 5.4%

**Q.** For `Cc1cc(CN2CCC(C3CCN(Cc4cccnc4)CC3)C2)[nH]n1` (stereo not given), which Percent Effect is on record?
**A.** -8.19%

**Q.** How did the Percent Effect turn out when `CCC(C)C(=O)N(Cc1ccccn1)C1CC1` (stereo not given) was run?
**A.** 2.05%

**Q.** With `CN1CC2(CCN(CCCOCc3ccccc3)CC2)OC1=O` as the compound, how does the Percent Effect read?
**A.** 2.54%

**Q.** How did the Percent Effect turn out when `CC1CN(C)CCN1C(=O)c1cccn1Cc1cccs1` (stereo not given) was run?
**A.** 3.93%

**Q.** With `Cc1nc(CN(C)S(=O)(=O)c2ccccc2C(F)(F)F)no1` as the compound, how does the Percent Effect read?
**A.** 4.4%

**Q.** For `Cn1cc(NC(=O)Cc2ccccc2Br)cc1C(N)=O`, which Percent Effect is on record?
**A.** 3.12%

**Q.** With `CCC(C#N)NC(=O)c1sccc1OC` (stereo not given) as the compound, how does the Percent Effect read?
**A.** 2.49%

**Q.** For `O=C1NC(C(=O)NCc2cccnc2Oc2ccc(F)cc2F)CO1` (stereo not given), which Percent Effect is on record?
**A.** 5.7%

**Q.** With `Cc1nc2sccn2c1CN(CCCN(C)C)Cc1ccccn1` as the compound, how does the Percent Effect read?
**A.** 3.1%

**Q.** `Cc1nsc(C(=O)NCCc2ccccc2)n1` was tested. Which Percent Effect did it give?
**A.** 3.51%

**Q.** `COCCNc1ccc(CC2CCCN(c3ncccn3)C2)nn1` (stereo not given) was tested. Which Percent Effect did it give?
**A.** 6.13%

**Q.** `COc1c(C2CCCN2CC(=O)N(C)c2nccs2)c(C)nn1C` (stereo not given) was tested. Which Percent Effect did it give?
**A.** 5.92%

**Q.** `COc1ccc2c(c1)CCCC2CC(=O)NCC(=O)O` (stereo not given) was tested. Which Percent Effect did it give?
**A.** 3.73%

**Q.** With `CCn1nc(C)cc1C(=O)N1C[C@@H](CN(C)C)[C@@H](CO)C1` as the compound, how does the Percent Effect read?
**A.** 0.455%

**Q.** For `O=C(NCCCn1cccn1)C1COCC(=O)N1Cc1ccccc1` (stereo not given), which Percent Effect is on record?
**A.** -3.92%

**Q.** `CC(C)[C@H](N)C(=O)N1CCCC(C2=Nc3ccccc3S(=O)(=O)N2)C1` (stereo not given in full) was tested. Which Percent Effect did it give?
**A.** 7.27%

**Q.** Which Percent Effect does the source give for `CS(=O)(=O)N1CCC(CNc2c(Cl)cccc2C#N)CC1` here?
**A.** 7.5%

**Q.** How did the Percent Effect turn out when `CN(C)S(=O)(=O)NCC1CCN(Cc2ccccc2F)CC1` was run?
**A.** -2.6%

**Q.** With `Cc1cc(C)c(C(=O)N2CCC3(CCCNC3)C2)cc1C` (stereo not given) as the compound, how does the Percent Effect read?
**A.** 7.09%

**Q.** Which Percent Effect does the source give for `CCCC(=O)Nc1cccc(C(=O)N(C)CCCC2CCCO2)c1` (stereo not given) here?
**A.** 7.97%

**Q.** Which Percent Effect does the source give for `NC(=O)c1ccc(NC(=O)N2CCN(c3cccs3)CC2)c(F)c1` here?
**A.** 2.09%

**Q.** Which Percent Effect does the source give for `Cc1nc2c(c(=O)[nH]1)CN(C(=O)CCC1CCCN(C)C1)C2` (stereo not given) here?
**A.** 12%

**Q.** Which Percent Effect does the source give for `Cc1ccc(NC(=O)CN[C@H](C(N)=O)C(C)C)cc1F` here?
**A.** -14.9%

**Q.** With `Clc1cc(NCc2ncc[nH]2)nc2[nH]ccc12` as the compound, how does the Percent Effect read?
**A.** 24.1%
